Unmarked numbers belong to inactive results. Activity calls are given as the source filed them.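 How the source made its calls, unless noted: active means inhibition above 50%; inactive means the rest.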
Experiment: antimalarial activity against Dd2 strain (AID 2302;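 active means growth inhibition above 50% at the single 2 µM test dose, taken to imply half-maximal potency below 2 µM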;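 further: 0% = DMSO untreated growth and 100% = chloroquine plus artemisinin killed control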)
Conditions: P. falciparum Dd2 in RBCs, LDH growth readout, 72 h; at 2 µM; stronger effect = higher value

| SMILES | growth inhibition |
| --- | --- |
| COc1cc2nc(NCc3cccc(CNC(=O)c4ccc(-c5ccc(C(C)=O)cc5)cc4)c3)nc(N)c2cc1OC | 72% (active) |
| COc1ccc(CCN(C)CCCOc2ccc(NC(=O)COc3cccc4sc5ccccc5c(=O)c34)cc2)cc1OC | 90% (active) |
| O=S(=O)(c1ccc(OCc2ccc(Cl)cc2)cc1)c1cc2c(cc1O)CCN(C1CCC1)CC2 | 63% (active) |
| O=C(Nc1ccccc1)Nc1cccc(-c2nn3c(OCC4CCCCN4)cccc3c2-c2ccncc2)c1 (stereo not given) | 82% (active) |
| Cc1nnsc1C(=O)Nc1cccc(-c2cccc(-c3nc4ccc(F)cc4[nH]3)c2)c1 | 45% |
| CN(CCCNCc1cccc2ccccc12)CCCNCc1cccc2ccccc12 | 94% (active) |
| C[C@@H](Nc1nc(NCc2ccccc2)c2sccc2n1)c1ccccc1 | 75% (active) |
| CN(C)CCCOc1ccccc1CN1CC[C@H](NC(=O)c2ccc(Cl)c(Cl)c2)C1 | 54% (active) |
| COc1ccc(-c2cccc(NC(=O)c3cccc(C#N)c3)c2)cc1CN1CCNCC1 | 15% |
| Cc1nc2c(Nc3nc(-c4ccncc4)cs3)ncnc2n1-c1ccccc1Cl | 96% (active) |
| Fc1ccc(Nc2ccnc3cc(-c4ccc(CN5CCOCC5)o4)ccc23)c(Cl)c1 | 100% (active) |
| O=C(/C=C/c1ccc(Cl)c(Cl)c1)NCCCCCN1CCC(NC(=O)Nc2ccc([N+](=O)[O-])cc2)CC1 | 2% |
| CO/C(=C\C=C\c1cc2cc(Cl)c(Cl)cc2[nH]1)C(=O)NC1CCN(CCCc2ccccc2)CC1 | 75% (active) |
| COc1ccc2cc(CNCCCCCCNCc3ccc4cc(OC)ccc4c3)ccc2c1 | 92% (active) |
| O=C(/C=C/c1cccc(C(F)(F)F)c1)NCCCCCN1CCC(c2c[nH]c3ccccc23)CC1 | 14% |
| CC(C)CCN1CCCN(Cc2cccc(NC(=O)c3cc4ccccc4s3)c2)CC1 | 8% |
| CNCCNCc1ccc(-c2ccc(-c3nc4c(C)cccc4[nH]3)cc2)cc1 | 79% (active) |
| CS(=O)(=O)CCNCc1cccc(-c2cc3c(Nc4ccc5c(cnn5Cc5ccccc5)c4)ncnc3s2)c1 | 101% (active) |
| Cc1cc(N2CCCC2)nc(Nc2ccc(NC(=O)c3ccccc3)cc2)n1 | 65% (active) |
| CN1C[C@@H](c2ccccc2)c2cc(O)c(CN3CCCCC3)cc2C[C@H]1Cc1ccccc1 | 99% (active) |

| SMILES | growth inhibition |
| --- | --- |
| CN(Cc1cccc(C#N)c1)C1CCN(c2cc(NC(=O)c3ccc(F)cc3)ccn2)CC1 | 23% |
| CCC1N=C(N)N=C(N)N1OCCCOc1c(Cl)cc(Cl)cc1Cl (stereo not given) | 96% (active) |
| O=c1c2c([nH]c3cc(Cl)ccc13)CCCC2 | 73% (active) |
| COc1cc(F)c2nccc([C@@H](O)CN3CCC(NCc4nc5c(F)cccc5[nH]4)CC3)c2c1 | 5% |
| Cc1cc(NC(=O)Nc2ccc(I)c(OCCN(C)C)c2)ccc1Br | 42% |
| Cc1c(-c2cccc(NC(=O)C(C)(C)Oc3ccc(Cl)cc3)c2)nc2ncccn12 | 95% (active) |
| CCS(=O)(=O)c1ccc(-c2cnc3[nH]cc(-c4ccc(N)cc4)c3c2)cc1 | 99% (active) |
| COc1ccc(C)c(Nc2ccnc(Nc3ccc(-c4cnc[nH]4)cc3)n2)c1 | 6% |
| Oc1ccc(CCNc2nc(NCCCOc3ccccc3-c3ccc(C(F)(F)F)cc3)nc(N3CCNCC3)n2)cc1 | 49% |
| CCCn1c(=N)c(C(=O)NCCc2ccccc2)cc2c(=O)n3cccc(C)c3nc21 | 64% (active) |
| CN(C)c1ccc(-c2ccc(C(=O)NC3CCN(Cc4ccc(F)cc4)CC3)s2)cc1 | 19% |
| CC(=O)N[C@@H]1c2cc(C(C)=O)ccc2OC(C)(C)[C@@H]1O | 3% |
| COc1cccc(-c2cnc(N)c(-c3nc4ccc(C(F)(F)F)cc4[nH]3)c2)c1 | 30% |
| COc1ccc(CNC(=O)Nc2cc3cc(-c4ccc(CN5CCCC5)cc4)ccc3n3c(C)nnc23)cc1 | 100% (active) |
| O=C(Cc1cn(-c2ccccc2)nc1-c1ccc(Cl)cc1)Nc1nccs1 | 8% |
| COc1cccc(CN(C(=O)Nc2ccccc2F)[C@H]2C[C@H]3C(=O)Nc4cc(F)ccc4C(=O)N3C2)c1 | 75% (active) |
| Cc1cc(NN=Cc2ccc([N+](=O)[O-])cc2)c2ccc(F)cc2n1 | 22% |
| N#Cc1cccc(-c2cccc(C(=O)NC3CCC(CCN4CCc5ccc(C#N)cc5CC4)CC3)c2)c1 (stereo not given) | 57% (active) |
| Cc1cc(NC(=O)Nc2ccc3nccc(N4CCN(C)CC4)c3c2)ccc1Br | 100% (active) |
| O[C@@H](c1ccccc1)[C@@H]1CN(CCc2ccccc2)CC[C@@]1(O)c1ccccc1 | 92% (active) |

Experiment: human hepatoma cell viability loss – ATP luminescence, cytotoxicity control for P. falciparum antimalarial project, primary screen (AID 2303);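 further: 0% = DMSO wells and 100% = digitonin-killed cells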
Conditions: HepG2 viability, 24-48 h, at 10 µM, stronger effect = higher value

| SMILES | inhibition |
| --- | --- |
| COc1cc2nc(NCc3cccc(CNC(=O)c4ccc(-c5ccc(C(C)=O)cc5)cc4)c3)nc(N)c2cc1OC | 32% |
| COc1ccc(CCN(C)CCCOc2ccc(NC(=O)COc3cccc4sc5ccccc5c(=O)c34)cc2)cc1OC | 99% (active) |
| O=S(=O)(c1ccc(OCc2ccc(Cl)cc2)cc1)c1cc2c(cc1O)CCN(C1CCC1)CC2 | 11% |
| O=C(Nc1ccccc1)Nc1cccc(-c2nn3c(OCC4CCCCN4)cccc3c2-c2ccncc2)c1 (stereo not given) | 9% |
| Cc1nnsc1C(=O)Nc1cccc(-c2cccc(-c3nc4ccc(F)cc4[nH]3)c2)c1 | 35% |
| CN(CCCNCc1cccc2ccccc12)CCCNCc1cccc2ccccc12 | 93% (active) |
| C[C@@H](Nc1nc(NCc2ccccc2)c2sccc2n1)c1ccccc1 | 31% |
| CN(C)CCCOc1ccccc1CN1CC[C@H](NC(=O)c2ccc(Cl)c(Cl)c2)C1 | 42% |
| COc1ccc(-c2cccc(NC(=O)c3cccc(C#N)c3)c2)cc1CN1CCNCC1 | 27% |
| Cc1nc2c(Nc3nc(-c4ccncc4)cs3)ncnc2n1-c1ccccc1Cl | 14% |
| Fc1ccc(Nc2ccnc3cc(-c4ccc(CN5CCOCC5)o4)ccc23)c(Cl)c1 | 42% |
| O=C(/C=C/c1ccc(Cl)c(Cl)c1)NCCCCCN1CCC(NC(=O)Nc2ccc([N+](=O)[O-])cc2)CC1 | 20% |
| CO/C(=C\C=C\c1cc2cc(Cl)c(Cl)cc2[nH]1)C(=O)NC1CCN(CCCc2ccccc2)CC1 | 59% (active) |
| COc1ccc2cc(CNCCCCCCNCc3ccc4cc(OC)ccc4c3)ccc2c1 | 100% (active) |
| O=C(/C=C/c1cccc(C(F)(F)F)c1)NCCCCCN1CCC(c2c[nH]c3ccccc23)CC1 | 70% (active) |
| CC(C)CCN1CCCN(Cc2cccc(NC(=O)c3cc4ccccc4s3)c2)CC1 | 34% |
| CNCCNCc1ccc(-c2ccc(-c3nc4c(C)cccc4[nH]3)cc2)cc1 | 19% |
| CS(=O)(=O)CCNCc1cccc(-c2cc3c(Nc4ccc5c(cnn5Cc5ccccc5)c4)ncnc3s2)c1 | 36% |
| Cc1cc(N2CCCC2)nc(Nc2ccc(NC(=O)c3ccccc3)cc2)n1 | 26% |
| CN1C[C@@H](c2ccccc2)c2cc(O)c(CN3CCCCC3)cc2C[C@H]1Cc1ccccc1 | -6% |

| SMILES | inhibition |
| --- | --- |
| CN(Cc1cccc(C#N)c1)C1CCN(c2cc(NC(=O)c3ccc(F)cc3)ccn2)CC1 | 4% |
| CCC1N=C(N)N=C(N)N1OCCCOc1c(Cl)cc(Cl)cc1Cl (stereo not given) | 67% (active) |
| O=c1c2c([nH]c3cc(Cl)ccc13)CCCC2 | 33% |
| COc1cc(F)c2nccc([C@@H](O)CN3CCC(NCc4nc5c(F)cccc5[nH]4)CC3)c2c1 | 11% |
| Cc1cc(NC(=O)Nc2ccc(I)c(OCCN(C)C)c2)ccc1Br | 18% |
| Cc1c(-c2cccc(NC(=O)C(C)(C)Oc3ccc(Cl)cc3)c2)nc2ncccn12 | 0% |
| CCS(=O)(=O)c1ccc(-c2cnc3[nH]cc(-c4ccc(N)cc4)c3c2)cc1 | 24% |
| COc1ccc(C)c(Nc2ccnc(Nc3ccc(-c4cnc[nH]4)cc3)n2)c1 | 40% |
| Oc1ccc(CCNc2nc(NCCCOc3ccccc3-c3ccc(C(F)(F)F)cc3)nc(N3CCNCC3)n2)cc1 | 64% (active) |
| CCCn1c(=N)c(C(=O)NCCc2ccccc2)cc2c(=O)n3cccc(C)c3nc21 | 8% |
| CN(C)c1ccc(-c2ccc(C(=O)NC3CCN(Cc4ccc(F)cc4)CC3)s2)cc1 | 34% |
| CC(=O)N[C@@H]1c2cc(C(C)=O)ccc2OC(C)(C)[C@@H]1O | 15% |
| COc1cccc(-c2cnc(N)c(-c3nc4ccc(C(F)(F)F)cc4[nH]3)c2)c1 | 5% |
| COc1ccc(CNC(=O)Nc2cc3cc(-c4ccc(CN5CCCC5)cc4)ccc3n3c(C)nnc23)cc1 | 100% (active) |
| O=C(Cc1cn(-c2ccccc2)nc1-c1ccc(Cl)cc1)Nc1nccs1 | 9% |
| COc1cccc(CN(C(=O)Nc2ccccc2F)[C@H]2C[C@H]3C(=O)Nc4cc(F)ccc4C(=O)N3C2)c1 | -7% |
| Cc1cc(NN=Cc2ccc([N+](=O)[O-])cc2)c2ccc(F)cc2n1 | -3% |
| N#Cc1cccc(-c2cccc(C(=O)NC3CCC(CCN4CCc5ccc(C#N)cc5CC4)CC3)c2)c1 (stereo not given) | 31% |
| Cc1cc(NC(=O)Nc2ccc3nccc(N4CCN(C)CC4)c3c2)ccc1Br | 31% |
| O[C@@H](c1ccccc1)[C@@H]1CN(CCc2ccccc2)CC[C@@]1(O)c1ccccc1 | -2% |

From PubChem BioAssay
